# Source: PubChem BioAssay (NCATS)
# Values joined by “and” are separate entries in the source; they are usually repeats but may differ in a detail not shown here. Equal values may be shown once. Inconclusive results are not listed. Active and inactive are the calls of the source. Unless noted, calls come from the whole dose curve.
# Key:
# [1] = molecular target: Bile acid receptor (Homo sapiens) (UniProt Q96RI1); test: qHTS assay for small molecule agonists of farnesoid X receptor signaling (AID 588527); settings: HEK293T FXR-UAS-bla, beta-lactamase ratio, 16 h; activation: stronger effect = higher value;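 note: series mostly up to about 77 µM; 0% = vehicle basal and 100% = reference agonist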
# In short: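 Quantitative HTS used FXR-UAS-bla HEK293T cells with 16 h compound incubation at 37 C. EC50 values came from concentration-response curves normalized to chenodeoxycholic acid.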
# [2] = molecular target: Peroxisome proliferator-activated receptor delta (Homo sapiens) (UniProt Q03181); test: qHTS assay for small molecule agonists of peroxisome proliferator-activated receptor delta signaling (AID 588534);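 note: 0% = DMSO basal wells and 100% = positive control agonist at 10 µM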
# In short: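 Agonist-mode qHTS; reporter cells, 5 hrs 37 C pre-incubation; compound titration, 18 hrs 37 C; CCF4 dye, 2 hrs RT; fluorescence read. EC50/efficacy via Hill fit.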
# [3] = molecular target: Glucocorticoid receptor (Homo sapiens) (UniProt P04150); test: qHTS assay for small molecule agonists of glucocorticoid receptor signaling (AID 588532; active = well fitted curve in the direction sought with a large enough effect in the signal ratio, with a control signal flat; the % refers to the signal ratio;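 note: 100% = dexamethasone at 0.1 µM and 0% = DMSO only wells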); settings: HeLa MMTV-bla, beta-lactamase ratio, agonist, 18 h; activation: stronger effect = higher value, percent of dexamethasone control, DMSO zero
# In short: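 Using MMTV-bla HeLa cells in medium with 1% stripped FBS and 25 mM HEPES, compounds were titrated and incubated overnight-length (18 h). Beta-lactamase cleavage of CCF4 was quantified by dual-emission fluorescence.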
# [4] = molecular target: Peroxisome proliferator-activated receptor gamma (Homo sapiens) (UniProt P37231); test: qHTS assay for small molecule agonists of peroxisome proliferator-activated receptor gamma signaling (AID 588536; active = well fitted curve in the direction sought with a large enough effect in the signal ratio, with a control signal flat, not every such curve was filed as active; the % refers to the signal ratio;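 note: 0% = DMSO basal wells and 100% = rosiglitazone at 2 µM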)
# In short: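 Using GeneBLAzer HEK293 cells, response was quantified by CCF4 fluorescence and normalized between basal DMSO (0%) and rosiglitazone 2 uM (100%); curves yielded half-maximal stimulation concentration and efficacy.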
# [5] = molecular target: Vitamin D3 receptor (Homo sapiens) (UniProt P11473); test: qHTS assay for small molecule agonists of vitamin D receptor signaling (AID 588543);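 note: 0% = DMSO basal and 100% = reference agonist control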
# In short: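 qHTS in agonist mode: compound titrations stimulate a VDR-driven β-lactamase reporter in HEK293T cells over 16 h at 37 °C. Response normalized to 50 nM 1α,25-dihydroxyvitamin D3 = 100%, DMSO = 0%; Hill fitting gives EC50 and maximal response.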
# [6] = molecular target: Thyroid hormone receptor beta (Homo sapiens) (UniProt P10828); test: qHTS assay for small molecule agonists of thyroid hormone receptor beta signaling (AID 588545);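 note: 0% = DMSO only and 100% = 10 nM T3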
# In short: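 TR-UAS-bla GripTite HEK 293 cells (2500/well, medium with 2% charcoal/dextran FBS) were treated in agonist mode for 18 h at 37 C, titrated. Beta-lactamase was read by CCF4 ratio after 2 h; normalized to 10 nM T3 (100%) and DMSO, Hill-fitted for EC50 and efficacy.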
# [7] = qHTS assay for small molecule activators of the p53 signaling pathway (AID 651743; active = well fitted activation curve with a large enough effect in the signal ratio, not every such curve was filed as active; the % refers to the signal ratio; note: potency is the fitted concentration of half-maximal effect); settings: HCT-116 p53RE-bla, beta-lactamase FRET ratio, 16 h; activation: stronger effect = higher value
# In short: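 After 16 hours compound treatment at 37 C, HCT-116 cells stably expressing p53RE-driven beta-lactamase were loaded with LiveBLAzer B/G FRET substrate for 2 hours at room temperature. Fluorescence intensity served as the p53 activation read-out.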
# [8] = qHTS assay for small molecule activators of the nuclear factor-kappa B (NF-kB) signaling pathway (AID 651749; active = well fitted activation curve with a large enough effect in the signal ratio; the % refers to the signal ratio; note: series mostly up to about 77 µM; % of control where 0% means no effect); settings: NF-kB-bla ME-180 cells, beta-lactamase FRET ratio, 16 h; activation: stronger effect = higher value
# In short: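 Activation measured after 16 hr compound treatment at 37C, 5% CO2, of 2,000 ME-180 cells/well stably expressing an NF-kB response element–driven beta-lactamase reporter, via FRET-disruption fluorescence.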
# [9] = qHTS assay for environmental chemicals that activate the Aryl hydrocarbon Receptor (AhR) signaling pathway (AID 651777; active = well fitted curve in the direction sought with a large enough effect; an effect the other way counts as inactive or inconclusive; note: nearly all actives have a fitted effect of over 15% in size; note: potency is the fitted concentration of half-maximal effect; for activation: % of control where 0% means no effect); settings: 1A2-DRE human hepatoma cells, luciferase, 24 h; activation: stronger effect = higher value
# In short: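 Quantitative HTS in stably transfected human liver-derived cells whose luciferase gene sits downstream of the CYP1A2 promoter and dioxin response element. After 24 hr exposure at 37 C, One-Glo luminescence was measured.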
# [10] = molecular target: Peroxisome proliferator-activated receptor alpha (Homo sapiens) (UniProt Q07869); test: qHTS assay for small molecule agonists of the peroxisome proliferator-activated receptor alpha (PPARalpha) signaling pathway (AID 651778; active = well fitted curve in the direction sought with a large enough effect; an effect the other way counts as inactive or inconclusive; note: % of control where 0% means no effect); settings: PathHunter PPARalpha complementation, chemiluminescence, 6 h; max response: stronger effect = higher value
# In short: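 Chemiluminescence from complemented enzyme reported PPARalpha activation in cells after 6 hr of compound treatment at 37 C. The detection reagent was incubated for 60 min at room temperature, and compounds were scored as agonists.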
# [11] = qHTS assay for small molecule agonists of the antioxidant response element (ARE) signaling pathway measured by Nrf2-dependant transcriptional activity - cell viability counter screen (AID 720653; active = well fitted curve in the direction sought with a large enough effect in the repeat runs; an effect the other way counts as inactive or inconclusive; note: potency is the fitted concentration of half-maximal effect; for max response: % is set by controls: 0 for no effect and ±100 for the full control effect); settings: ARE-bla HepG2 viability, CellTiter-Glo ATP luminescence, 16 h; max response: stronger effect = lower value
# In short: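 Cytotoxicity counter screen: intracellular ATP quantified by CellTiter-Glo luminescence in the same ARE-bla HepG2 plates, after 16 h compound exposure and a 2 h beta-lactamase substrate step.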
# [12] = qHTS assay for cell viability of HEK293 cells (AID 743288; active = well fitted curve in the direction sought with a large enough effect; an effect the other way counts as inactive or inconclusive; note: nearly all actives have a fitted effect of over 50% in size; note: potency is the fitted concentration of half-maximal effect; for max response: % is set by controls: 0 for no effect and ±100 for the full control effect); settings: ATP luminescence (CellTiter-Glo), 18 h; max response: stronger effect = lower value
# In short: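 Quantitative high-throughput screen: compounds were pinned onto parental HEK293 cells (2,000 per well) after a minimum 5 h settling at 37 C, incubated 18 h at 37 C, and intracellular ATP measured by luciferase luminescence.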
# [13] = qHTS assay for cell viability of the p53RE-bla HCT-116 cell line (AID 743292; active = well fitted curve in the direction sought with a large enough effect; an effect the other way counts as inactive or inconclusive; note: nearly all actives have a fitted effect of over 55% in size; note: potency is the fitted concentration of half-maximal effect)
# In short: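 Viability of compound-treated p53RE-bla HCT-116 cells is taken from ATP-dependent luciferase luminescence. Treatment lasts 16 h at 37 C after a 5 h settling period; detection follows 30 min at room temperature.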
# [14] = molecular target: Vitamin D3 receptor (Homo sapiens) (UniProt P11473); test: qHTS assay for small molecule antagonists of vitamin D receptor signaling (AID 588541); note: potency is the fitted concentration of half-maximal effect
# In short: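 Antagonist-mode beta-lactamase reporter assay: HEK293T VDR-UAS-bla cells were exposed to titrated compound alongside 1-alpha,25-dihydroxyvitamin D3 at 3 nM final for 16 h. Values were normalized to the 50 nM agonist control and DMSO basal, with IC50 and efficacy from Hill equation fits.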
# [15] = qHTS assay for small molecule agonists of retinoid X receptor alpha signaling (AID 588544); settings: HEK293T RXRa-UAS-bla, beta-lactamase reporter, 18 h; 530 nm emission; note: potency is the fitted concentration of half-maximal effect;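 for activation: 0% = DMSO basal wells and 100% = reference agonist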
# [16] = molecular target: Retinoic acid receptor RXR-alpha (Homo sapiens) (UniProt P19793); test: as above
# [17] = molecular target: Thyroid hormone receptor beta (Homo sapiens) (UniProt P10828); test: qHTS assay for small molecule antagonists of thyroid hormone receptor beta signaling (AID 588547; active = well fitted inhibition curve with a large enough effect in the signal ratio, with a control signal flat, not every such curve was filed as active; the % refers to the signal ratio;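 note: cells stimulated with 0.4 nM T3 agonist during compound exposure; series mostly up to about 77 µM; % is set by controls: 0 for no effect and ±100 for the full control effect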); settings: TR-UAS-bla HEK293, beta-lactamase ratio, antagonist mode, 18 h
# In short: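 Inhibition of T3-driven (0.4nM final) beta-lactamase reporter activity was measured over 0.59 nM to 92 uM compound after 18 h at 37 C. The cells were GripTite HEK293 TR-UAS-bla in charcoal/dextran-stripped serum, with CCF4 ratio read-out and IC50 from Hill fits.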
# [18] = qHTS assay for small molecule agonists of the antioxidant response element (ARE) signaling pathway (AID 651741; active = well fitted activation curve with a large enough effect in the signal ratio; the % refers to the signal ratio; note: potency is the fitted concentration of half-maximal effect)
# In short: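 Beta-lactamase reporter under ARE control in HepG2 cells, 2,000 per well, was induced by 16 h compound treatment at 37 C. Read-out was fluorescence from LiveBLAzer B/G FRET substrate after 2 h at room temperature.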
# [19] = qHTS assay for small molecule agonists of the antioxidant response element (ARE) signaling pathway measured by Nrf2-dependant transcriptional activity (AID 720636; active = well fitted curve in the direction sought with a large enough effect in the repeat runs; an effect the other way counts as inactive or inconclusive; note: % of control where 0% means no effect)
# In short: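 Quantitative HTS format in HepG2 cells stably expressing an ARE-luciferase reporter; 16 hr compound treatment at 37 C, luciferase signal detected with ONE-Glo.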
# [20] = qHTS assay for small molecule antagonists of peroxisome proliferator-activated receptor delta signaling (AID 588535; active = well fitted inhibition curve with a large enough effect in the signal ratio, with a control signal flat, not every such curve was filed as active; the % refers to the signal ratio;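 for max response: cells co-treated with a PPAR-delta agonist as stimulator during compound exposure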); settings: HEK293T PPARd-UAS-bla, beta-lactamase FRET ratio, 18 h; 460 nm channel
# In short: (§1)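 Titrations were run on PPAR-delta-UAS-bla HEK293T cells in charcoal/dextran-stripped serum, incubated 18 h at 37 C. CCF4 fluorescence (460/530 nm) after 2 h RT; Hill equation yields IC50 and maximal response.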
# [21] = molecular target: Peroxisome proliferator-activated receptor delta (Homo sapiens) (UniProt Q03181); test: as above
# In short: as §1
# [22] = qHTS assay for small molecule antagonists of retinoid X receptor alpha signaling (AID 588546; active = well fitted inhibition curve with a large enough effect in the signal ratio, with a control signal flat, not every such curve was filed as active; the % refers to the signal ratio;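 note: cells stimulated with 9-cis-retinoic acid as agonist; % is set by controls: 0 for no effect and ±100 for the full control effect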); settings: HEK293T RXRa-UAS-bla, beta-lactamase ratio, antagonist mode; measured here: W530 green channel, cytotoxicity proxy
# In short: (§2)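 Beta-lactamase reporter inhibition, read as CCF4 fluorescence ratio (ex 405, em 460/530 nm) after 2 h at RT. HEK293T UAS-bla cells, 2500/well, were stimulated with 9-cis-RA at 500 or 100 nM final alongside test compound for 18 h at 37 C.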
# [23] = molecular target: Retinoic acid receptor RXR-alpha (Homo sapiens) (UniProt P19793); test: as above; settings: HEK293T RXRa-UAS-bla, beta-lactamase ratio, antagonist mode
# In short: as §2
# Chain of Retinoic acid receptor RXR-alpha (Homo sapiens) (P19793 whole entry, looked up): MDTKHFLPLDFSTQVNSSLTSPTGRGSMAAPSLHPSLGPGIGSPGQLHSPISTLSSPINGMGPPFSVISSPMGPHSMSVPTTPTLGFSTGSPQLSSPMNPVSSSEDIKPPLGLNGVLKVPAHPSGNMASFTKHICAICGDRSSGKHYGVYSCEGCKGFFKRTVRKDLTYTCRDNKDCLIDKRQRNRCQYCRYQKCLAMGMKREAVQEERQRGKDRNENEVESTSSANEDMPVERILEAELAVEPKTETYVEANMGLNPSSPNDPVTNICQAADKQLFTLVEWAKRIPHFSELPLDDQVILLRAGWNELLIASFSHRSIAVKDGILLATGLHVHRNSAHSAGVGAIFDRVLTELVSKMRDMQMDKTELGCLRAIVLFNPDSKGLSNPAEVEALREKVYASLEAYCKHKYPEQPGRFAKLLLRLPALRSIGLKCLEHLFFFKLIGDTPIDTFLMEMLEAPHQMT
# Chain of Vitamin D3 receptor (Homo sapiens) (P11473 whole entry, looked up): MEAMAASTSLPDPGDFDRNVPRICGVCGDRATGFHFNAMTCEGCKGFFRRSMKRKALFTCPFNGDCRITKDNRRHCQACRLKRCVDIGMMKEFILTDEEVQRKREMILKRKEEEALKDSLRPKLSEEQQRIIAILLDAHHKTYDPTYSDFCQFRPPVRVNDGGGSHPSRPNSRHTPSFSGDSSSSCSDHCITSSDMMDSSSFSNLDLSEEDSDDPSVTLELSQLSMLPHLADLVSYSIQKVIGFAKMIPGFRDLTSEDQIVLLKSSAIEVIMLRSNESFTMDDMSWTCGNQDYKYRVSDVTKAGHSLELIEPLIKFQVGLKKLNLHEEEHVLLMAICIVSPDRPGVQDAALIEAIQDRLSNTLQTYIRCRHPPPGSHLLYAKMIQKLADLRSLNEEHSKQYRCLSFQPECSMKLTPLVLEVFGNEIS
# Chain of Peroxisome proliferator-activated receptor delta (Homo sapiens) (Q03181 whole entry, looked up): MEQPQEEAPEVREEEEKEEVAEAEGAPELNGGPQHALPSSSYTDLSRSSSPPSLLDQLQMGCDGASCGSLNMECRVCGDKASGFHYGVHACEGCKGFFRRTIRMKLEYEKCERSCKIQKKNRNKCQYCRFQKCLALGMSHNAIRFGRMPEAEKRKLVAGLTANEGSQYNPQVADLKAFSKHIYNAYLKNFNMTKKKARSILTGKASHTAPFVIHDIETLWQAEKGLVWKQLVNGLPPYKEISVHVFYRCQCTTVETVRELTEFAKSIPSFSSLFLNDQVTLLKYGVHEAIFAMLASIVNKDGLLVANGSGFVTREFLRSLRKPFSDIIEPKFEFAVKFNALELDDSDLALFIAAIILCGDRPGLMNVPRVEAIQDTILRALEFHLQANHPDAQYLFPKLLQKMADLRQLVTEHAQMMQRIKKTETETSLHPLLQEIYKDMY
# Chain of Glucocorticoid receptor (Homo sapiens) (P04150 whole entry, looked up): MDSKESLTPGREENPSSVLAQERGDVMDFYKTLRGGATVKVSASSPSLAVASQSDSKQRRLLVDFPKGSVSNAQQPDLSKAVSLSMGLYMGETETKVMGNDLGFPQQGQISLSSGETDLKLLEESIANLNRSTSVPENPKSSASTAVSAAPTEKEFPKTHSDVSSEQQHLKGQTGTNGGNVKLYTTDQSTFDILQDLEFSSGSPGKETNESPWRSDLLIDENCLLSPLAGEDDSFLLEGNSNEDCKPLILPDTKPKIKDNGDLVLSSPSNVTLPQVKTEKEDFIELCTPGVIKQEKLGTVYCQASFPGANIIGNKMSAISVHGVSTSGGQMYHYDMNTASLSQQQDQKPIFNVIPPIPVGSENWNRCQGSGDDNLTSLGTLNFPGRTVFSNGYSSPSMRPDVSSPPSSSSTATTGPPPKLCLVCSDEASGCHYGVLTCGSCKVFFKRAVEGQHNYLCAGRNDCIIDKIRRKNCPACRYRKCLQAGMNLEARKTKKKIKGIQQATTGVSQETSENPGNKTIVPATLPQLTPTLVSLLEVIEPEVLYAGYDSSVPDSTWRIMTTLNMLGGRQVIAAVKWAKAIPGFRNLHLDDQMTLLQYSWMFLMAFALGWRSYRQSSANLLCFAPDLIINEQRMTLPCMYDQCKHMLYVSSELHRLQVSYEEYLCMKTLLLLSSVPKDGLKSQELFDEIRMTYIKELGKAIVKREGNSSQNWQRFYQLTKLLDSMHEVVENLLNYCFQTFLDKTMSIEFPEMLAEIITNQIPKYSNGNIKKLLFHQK
# Chain of Peroxisome proliferator-activated receptor alpha (Homo sapiens) (Q07869 whole entry, looked up): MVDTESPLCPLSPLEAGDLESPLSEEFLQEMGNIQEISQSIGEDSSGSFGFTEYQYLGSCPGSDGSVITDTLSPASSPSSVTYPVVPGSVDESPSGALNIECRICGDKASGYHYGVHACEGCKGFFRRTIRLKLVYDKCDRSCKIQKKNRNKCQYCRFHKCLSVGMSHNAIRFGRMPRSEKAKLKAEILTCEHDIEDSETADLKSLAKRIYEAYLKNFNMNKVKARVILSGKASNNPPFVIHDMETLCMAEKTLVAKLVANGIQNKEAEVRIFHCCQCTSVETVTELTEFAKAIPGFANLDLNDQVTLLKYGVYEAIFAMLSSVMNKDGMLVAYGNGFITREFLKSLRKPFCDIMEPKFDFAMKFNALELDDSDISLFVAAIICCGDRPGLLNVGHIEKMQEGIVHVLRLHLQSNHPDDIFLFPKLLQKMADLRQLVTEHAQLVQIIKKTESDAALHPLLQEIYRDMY
# Chain of Bile acid receptor (Homo sapiens) (Q96RI1 whole entry, looked up): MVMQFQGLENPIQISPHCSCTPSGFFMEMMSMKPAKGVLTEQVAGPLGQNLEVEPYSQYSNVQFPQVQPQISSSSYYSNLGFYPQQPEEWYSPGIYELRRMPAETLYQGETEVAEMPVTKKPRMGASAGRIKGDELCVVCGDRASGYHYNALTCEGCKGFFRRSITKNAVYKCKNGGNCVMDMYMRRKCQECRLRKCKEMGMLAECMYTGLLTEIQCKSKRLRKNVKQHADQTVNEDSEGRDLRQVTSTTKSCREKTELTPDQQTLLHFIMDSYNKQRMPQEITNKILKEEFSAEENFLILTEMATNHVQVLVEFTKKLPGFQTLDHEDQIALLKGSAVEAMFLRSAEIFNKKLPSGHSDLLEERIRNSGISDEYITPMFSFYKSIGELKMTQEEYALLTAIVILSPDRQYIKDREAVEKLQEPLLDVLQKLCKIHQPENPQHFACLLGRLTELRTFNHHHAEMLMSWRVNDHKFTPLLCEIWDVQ
# Chain of Thyroid hormone receptor beta (Homo sapiens) (P10828 whole entry, looked up): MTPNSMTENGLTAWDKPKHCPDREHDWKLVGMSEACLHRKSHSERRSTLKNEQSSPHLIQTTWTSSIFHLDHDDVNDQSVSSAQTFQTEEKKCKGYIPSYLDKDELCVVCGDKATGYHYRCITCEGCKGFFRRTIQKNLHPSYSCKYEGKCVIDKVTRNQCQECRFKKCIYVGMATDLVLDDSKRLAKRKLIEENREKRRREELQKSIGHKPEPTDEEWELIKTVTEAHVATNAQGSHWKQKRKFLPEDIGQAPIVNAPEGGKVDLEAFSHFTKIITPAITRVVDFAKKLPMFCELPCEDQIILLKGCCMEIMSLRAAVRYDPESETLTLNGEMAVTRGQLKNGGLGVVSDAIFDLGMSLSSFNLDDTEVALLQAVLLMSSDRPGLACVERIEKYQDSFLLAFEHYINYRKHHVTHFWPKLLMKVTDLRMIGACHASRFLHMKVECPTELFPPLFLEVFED
# Chain of Peroxisome proliferator-activated receptor gamma (Homo sapiens) (P37231 whole entry, looked up): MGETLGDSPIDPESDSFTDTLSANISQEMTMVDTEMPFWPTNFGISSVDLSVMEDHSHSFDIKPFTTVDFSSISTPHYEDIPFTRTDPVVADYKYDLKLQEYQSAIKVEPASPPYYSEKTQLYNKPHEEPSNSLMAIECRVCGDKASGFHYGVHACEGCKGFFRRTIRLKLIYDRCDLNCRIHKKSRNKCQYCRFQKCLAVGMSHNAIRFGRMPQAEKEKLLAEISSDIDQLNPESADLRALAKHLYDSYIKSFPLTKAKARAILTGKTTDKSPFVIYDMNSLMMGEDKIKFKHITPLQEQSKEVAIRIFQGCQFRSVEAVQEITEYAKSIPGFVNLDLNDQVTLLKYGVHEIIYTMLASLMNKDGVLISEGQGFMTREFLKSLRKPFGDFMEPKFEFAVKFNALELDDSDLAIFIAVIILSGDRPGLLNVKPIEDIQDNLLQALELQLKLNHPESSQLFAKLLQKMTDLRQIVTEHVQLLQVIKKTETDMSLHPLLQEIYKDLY
structure (smiles),measurement,setting,value
c1ccc(Oc2ccccc2)cc1,activation,[1],-0.867% (inactive)
same,outcome,[2],inactive
C#CCOC(=O)[C@@H](C)Oc1ccc(Oc2ncc(Cl)cc2F)cc1,activation,[1],-1.83% (inactive)
same,outcome,[2],inactive
Nc1cccc([N+](=O)[O-])c1,activation,[1],-0.749% (inactive)
same,outcome,[2],inactive
CCCCC/C=C\C/C=C\CCCCCCCC(=O)O,activation,[1],-2.08% (inactive) and -1.01% (inactive)
same,outcome,[2],inactive
Cc1c(C(=O)O)cccc1[N+](=O)[O-],activation,[1],-2.92% (inactive)
same,outcome,[2],inactive
CN(C)c1ccc(C(=O)c2ccc(N(C)C)cc2)cc1,activation,[1],-3.55% (inactive)
same,activation,[3],-2.75% (inactive)
same,Potency,[4],inactive
same,outcome,[5],inactive
same,Potency,[6],inactive
same,Potency,[7],3.98 µM (active)
same,activation,[8],1.06% (inactive)
same,Potency,[9],5.01 µM (active)
same,max response,[10],-1.25% (inactive)
same,max response,[11],-12.9% (inactive)
same,max response,[12],-23.3% (inactive)
same,Potency,[13],inactive
CCC[CH2][Sn]([CH2]CCC)([CH2]CCC)[O][Sn]([CH2]CCC)([CH2]CCC)[CH2]CCC,activation,[1],0.0431% (inactive)
same,activation,[3],3.22% (inactive)
same,Potency,[14],22.4 µM (active)
same,max response,[15],-23.3%
same,Potency,[16],0.355 µM (active)
same,activation,[9],0.111% (inactive)
same,max response,[10],5.55% (inactive)
same,Potency,[11],22.4 µM (active)
same,Potency,[12],31.6 µM (active)
same,Potency,[13],22.4 µM (active)
O=C(O)c1c(Cl)cccc1Cl,activation,[1],2.87% (inactive)
same,outcome,[2],inactive
c1ccc(B(c2ccccc2)c2ccccc2)cc1,activation,[1],2.92% (inactive)
same,outcome,[2],inactive
C=CC(=O)CC,activation,[1],3.81% (inactive)
same,outcome,[2],inactive
CSC1=N[C@@](C)(c2ccccc2)C(=O)N1Nc1ccccc1,activation,[1],1.54% (inactive)
same,activation,[3],0.812% (inactive)
same,outcome,[2],inactive
same,outcome,[5],inactive
same,max response,[15],25.5%
same,Potency,[16],inactive
same,activity change % (negative = inhibition),[17],-28.6% (inactive)
same,Potency,[18],6.86 µM (active)
same,activation,[9],-5.24% (inactive)
same,max response,[10],-0.163% (inactive)
same,Potency,[19],inactive
same,max response,[12],-18% (inactive)
same,Potency,[13],inactive
C=C[Si](OCCOC)(OCCOC)OCCOC,activation,[1],-1.57% (inactive)
same,outcome,[2],inactive
O=C(O)CCCCCCCCC(=O)O,activation,[1],-3.53% (inactive)
same,outcome,[2],inactive
C=CC(=O)NC(C)C,activation,[1],-0.191% (inactive)
same,outcome,[2],inactive
CC(=C/C=C/C(C)=C/C=C/C=C(C)/C=C/C=C(C)/C=C/C(=O)O)/C=C/C(=O)O,activation,[1],-1.08% (inactive)
same,outcome,[2],inactive
Cc1ccc(Cl)cc1,activation,[1],-1.75% (inactive)
same,outcome,[2],inactive
CCC(C)c1cc([N+](=O)[O-])cc([N+](=O)[O-])c1O (configuration not stated),activation,[1],4.38% (inactive)
same,activation,[3],-12.7% (inactive)
same,max response,[20],0.93%
same,Potency,[21],inactive
same,Potency,[4],inactive
same,Potency,[14],inactive
same,Potency,[6],inactive
same,max response,[22],-3.63%
same,max response,[23],15.9% (inactive)
same,activity change % (negative = inhibition),[17],-14.7% (inactive)
same,Potency,[7],6.31 µM (active)
same,activation,[8],-0.876% (inactive)
same,activation,[9],6.77% (inactive)
same,max response,[10],-1.93% (inactive)
same,Potency,[19],inactive
same,Potency,[13],inactive
C=CCCCCCCC=C,activation,[1],-0.711% (inactive)
same,outcome,[2],inactive
CCCCCCCCCCCCOCC1CO1 (configuration not stated),activation,[1],-0.164% (inactive)
same,outcome,[2],inactive
Cc1ccc(N=Nc2c(O)ccc3ccccc23)c([N+](=O)[O-])c1,activation,[1],-0.458% (inactive)
same,outcome,[2],inactive
CCCCC(CC)COC(=O)c1ccc(C(=O)OCC(CC)CCCC)cc1 (configuration not stated),activation,[1],2.72% (inactive)
same,outcome,[2],inactive
CCCCCCCC/C=C\CCCCCCCC(=O)N(CCO)CCO,activation,[1],0.527% (inactive)
same,outcome,[2],inactive
